In the library only some 3.5% were active in any assay of this set; here they are far more common.
GPR151 activ = human GPR151 activation; 1% of 650,000 active; Q8TDV0; PathHunter beta-arrestin GPR151 cells, luminescence; activation, % at 11.2 µM; in the data active = activation above about 4.9%;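 also: 0% = median of compound wells and 100% = cells with positive control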
TEAD-YAP inh = TEAD-YAP interaction inhibition. HEK-TIYL cells, TEAD-Gal4/YAP UAS-luciferase luminescence. inhibition, % at 9.12 µM. 1.4% of 640,000 active; in the data active = inhibition above about 32%;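 also: 0% = median of test compound wells and 100% = reference inhibitor wells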
MITF primary = blocks human microphthalmia-associated transcription factor | AlphaScreen MITF homodimerization, bead proximity signal | inhibition, % at 2.6 µM | 0.91% of 650,000 active; in the data active = inhibition above about 50%;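 also: 0% = vehicle wells with protein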
FBW7 act = activators of human E3 ligase FBW7; Q969H0; AlphaScreen FBW7–phospho-cyclin E peptide binding, activator screen; AID 1259310; 0.13% of 650,000 active; normalized activity (activation), % at 26.1 µM; in the data active = normalized activity above about 1.9%;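 also: purified mutant Fbw7 with reduced substrate affinity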
* = called active by the depositor.

How did CCc1ccc2nc(N3CCC(C(=O)N4CCCC4)CC3)sc2c1 do in these assays?
GPR151 activ: 0; TEAD-YAP inh: 48*; MITF primary: 2; FBW7 act: 0

Results for COc1ccc(C2Oc3c(cc(Br)cc3OC)C=C2[N+](=O)[O-])cc1OC (stereo not given) ?
GPR151 activ: -1; TEAD-YAP inh: 70*; MITF primary: 4; FBW7 act: 0

What do the screens show for `O=C(c1cc(-c2ccncc2)nc2ccccc12)N1CCN(c2ccccn2)CC1`?
GPR151 activ: 1; TEAD-YAP inh: 58*; MITF primary: -16; FBW7 act: 0

How did COCCCn1c(C)cc(C(=O)CSc2ncnc3sccc23)c1C do in these assays?
GPR151 activ: 0; TEAD-YAP inh: 43*; MITF primary: 14; FBW7 act: 0

How did O=c1[nH]c(=S)n(Cc2ccco2)c(O)c1/C=C1\C=CC=N1 do in these assays?
GPR151 activ: 1; TEAD-YAP inh: -3; MITF primary: 101*; FBW7 act: -1

What do the screens show for `COc1ccccc1/C=C(\NC(=O)c1ccccc1)C(=O)Nc1cccc(O)c1`?
GPR151 activ: -2; TEAD-YAP inh: 40*; MITF primary: 20; FBW7 act: 0

How did COc1ccc(CCNc2nc(-c3ccc(C(=O)NC4CC4)cc3)nc3c2ncn3-c2ccccc2)cc1 do in these assays?
GPR151 activ: -2; TEAD-YAP inh: 4; MITF primary: 16; FBW7 act: 0

Results for CC(C)CNC(=O)c1c(Cl)cccc1Cl ?
GPR151 activ: 0; TEAD-YAP inh: -2; MITF primary: 0; FBW7 act: 0

Results for Cc1cccc(-n2c(C)cc(C(=O)OCc3c(C)noc3C)c2C)c1 ?
GPR151 activ: -1; TEAD-YAP inh: 41*; MITF primary: 8; FBW7 act: 0

What do the screens show for `CC(C)(C)c1ccc(/C=N/NC(=O)C2COc3ccccc3O2)cc1` (stereo not given)?
GPR151 activ: -1; TEAD-YAP inh: 35*; MITF primary: 6; FBW7 act: 0

What do the screens show for `N#Cc1ccc(Nc2nccc(-c3cncc(N4CCOCC4)c3)n2)cc1`?
GPR151 activ: 4; TEAD-YAP inh: 3; MITF primary: 2; FBW7 act: 0

What do the screens show for `Cc1nc(SCC(=O)c2ccc3c(c2)OCCO3)c2c(C)c(C)sc2n1`?
GPR151 activ: -1; TEAD-YAP inh: 11; MITF primary: 21; FBW7 act: 0

How did N#CC1=C2SCN(Cc3ccco3)CN2C(=O)CC1c1ccccc1[N+](=O)[O-] (stereo not given) do in these assays?
GPR151 activ: 1; TEAD-YAP inh: 1; MITF primary: 3; FBW7 act: 0

How did CCOc1ccc(S(=O)(=O)Nc2cc(C)ccc2OC)cc1 do in these assays?
GPR151 activ: 1; TEAD-YAP inh: 53*; MITF primary: 7; FBW7 act: 1

Results for Cc1ccc2nc(-c3cc(NC(=O)c4ccccc4I)ccc3Cl)oc2c1 ?
GPR151 activ: 1; TEAD-YAP inh: -32; MITF primary: -2; FBW7 act: 0

How did NC(=O)c1cccc(N2CCN(Cc3ccc4c(c3)OCO4)CC2)n1 do in these assays?
GPR151 activ: 1; TEAD-YAP inh: 0; MITF primary: -2; FBW7 act: 0

What do the screens show for `CCCCN(C)C(=O)CSc1nc2ccsc2c(=O)n1CCCCCC(=O)NCCc1ccc(OC)c(OC)c1`?
GPR151 activ: 1; TEAD-YAP inh: 8; MITF primary: 10; FBW7 act: 0

What do the screens show for `O=C(Nc1ncc(Cc2cccc(C(F)(F)F)c2)s1)C(c1ccccc1)c1ccccc1`?
GPR151 activ: 3; TEAD-YAP inh: 9; MITF primary: 3; FBW7 act: 0

Results for Cc1cc2nnc(SCC(=O)Nc3c(Cl)cccc3Cl)n2c2ccccc12 ?
GPR151 activ: -2; TEAD-YAP inh: -6; MITF primary: -15; FBW7 act: 0

What do the screens show for `CC(=O)NCC(=O)N1CCC(Oc2ccc(C(=O)NCCc3ccccc3)cc2)CC1`?
GPR151 activ: -1; TEAD-YAP inh: 33*; MITF primary: 7; FBW7 act: 0

How did Fc1ccc(-c2cc(C(F)(F)F)nc(NCc3cccnc3)n2)cc1 do in these assays?
GPR151 activ: 0; TEAD-YAP inh: 40*; MITF primary: 14; FBW7 act: 0

What do the screens show for `CCOc1ccc(C2Oc3c(cc(Br)cc3OC)C=C2[N+](=O)[O-])cc1OC` (stereo not given)?
GPR151 activ: -1; TEAD-YAP inh: 62*; MITF primary: 23; FBW7 act: 0

Results for Cc1cnc(Nc2cccc(N(C)C)c2)nc1Nc1ccc2c(c1)OCO2 ?
GPR151 activ: 1; TEAD-YAP inh: 40*; MITF primary: 23; FBW7 act: 0

Results for O=C(Cn1cc2c(n1)CCCCC2)Nc1ccc(F)cc1 ?
GPR151 activ: 0; TEAD-YAP inh: -1; MITF primary: -2; FBW7 act: 1

Compound activity (PubChem BioAssay)
